Among the data in PubChem BioAssay are composite z-score, z-score and composite Z-score values, retold here.

Active and inactive are the calls of the source.

The test system of experiment [1] is Human papillomavirus type 1a protein E7 (residues 44-93). Put plainly: small molecules binding HPV E7 44-93 – biochemical, small-molecule microarray, residues 44-93, 635 nm fluorescence, primary screen (AID 1108).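 Also: E7 fragment applied at 1 µg/mL in TBST for 1 h at 4 C; score combines spot fluorescence with its signal to noise ratio.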 The settings on record: fluorescence 635 nm, higher = more signal.
Experiment [2] can be described thus: hepatitis C replication reporter changes, two-sided – Huh7 cells, luciferase reporter, HCV replication inhibitor project, primary screen (AID 1109).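 Also: huh7 hepatoma cells harbouring a luciferase neomycin HCV replicon reporter; luciferase luminescence as measure of HCV replicon replication; test concentration not given here.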 The settings on record: Huh7 HCV replicon luciferase reporter, 48 h; higher = more signal. In general terms: Reporter assays use an easily measured gene product as a stand-in for the process of interest.
The target in experiment [3] is Left-right determination factor 2 (Homo sapiens) (UniProt O00292). The experiment in a line: small molecules binding LEFTY2 protein – biochemical, small-molecule microarray, 635 nm fluorescence scan, primary screen (AID 1110). As to conditions: higher = more signal.
For experiment [4], the target named is Calmodulin-1 (Homo sapiens) (UniProt P0DP23). The experiment in a line: small molecules binding calmodulin-1 with EGTA – biochemical, small-molecule microarray, Cy5-labelled CALM1, profiling panel (AID 1111).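 Also: labelled calmodulin applied in Tris saline Tween buffer holding calcium plus EGTA and DTT.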 As to conditions: Cy5-CALM1 binding fluorescence, higher = more signal.
The target is the same in experiment [5]. The experiment in a line: small molecules binding Ca-loaded calmodulin-1 – biochemical, small-molecule microarray, Cy5-labelled CALM1, plus calcium, artefact control for SMM control-protein annotation, profiling panel (AID 1112).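 Also: score merges spot fluorescence with signal to noise from triplicate slides.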 The settings on record: Cy5-CALM1 binding fluorescence, higher = more signal.
Experiment [6] in a line: probe aWnt5a binding to arrayed compounds – biochemical, biotinylated probe, 635/667 nm fluorescence, primary screen (AID 1113).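 Also: score merges 667 nm fluorescence intensity with signal-to-noise per printed feature.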 As to conditions: small-molecule microarray, higher = more signal.
The nature of experiment [7]: probe aShh binding to arrayed compounds – biochemical, biotinylated probe, 635/667 nm fluorescence, primary screen (AID 1114).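 Also: probe is biotin-labelled aShh protein from a stem cell growth factor screen; measures binding of labelled protein to compounds printed on the slide; score merges feature fluorescence at 667 nm with signal-to-noise.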 As to conditions: small-molecule microarray, higher = more signal.
Experiment [8] is described as follows: probe aNog binding to arrayed compounds – biochemical, biotinylated probe, 635/667 nm fluorescence, primary screen (AID 1115).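 Also: probe is biotinylated aNog protein used at 0.15 µg/mL for 1 h at 4 C; z-score combines 667 nm fluorescence of each spot with its signal to noise.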 The settings on record: small-molecule microarray, higher = more signal.
The target in experiment [9] is Torsin-1A-interacting protein 1 (Homo sapiens) (UniProt Q5JTV8). Put plainly: compound microarray binding of lysate hLAP1 – cell lysate, small-molecule microarray, COS7 lysate, 635/667 nm fluorescence, primary screen (AID 1116). As to conditions: 635 nm fluorescence, higher = more signal.
Experiment [10] addresses Alpha-bungarotoxin (Bungarus multicinctus) (UniProt P60615). Put plainly: compounds binding labelled alpha-BTX control protein – biochemical, small-molecule microarray, Alexa647 label, 635/667 nm fluorescence, artefact control for SMM control protein annotation, profiling panel (AID 1117). The settings on record: alpha-BTX-A647 binding fluorescence, higher = more signal.
Another experiment has as its target Albumin (Bos taurus) (UniProt P02769). The experiment in a line: compounds binding labelled BSA control protein – biochemical, small-molecule microarray, Alexa647 label, 635/667 nm fluorescence, artefact control for SMM control protein annotation, profiling panel (AID 1118).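 Also: score merges 667 nm emission intensity and signal-to-noise per printed compound spot.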 As to conditions: BSA-A647 binding, fluorescence 635 nm, higher = more signal.
The nature of experiment [11]: probe aXIP binding to arrayed compounds – biochemical, NeuroSMM set, 635/667 nm fluorescence, primary screen (AID 1119).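 Also: probe is the protein aXip251-270 applied at 1 µg/mL to compound-printed slides; binding of probe to printed compounds measured as 667 nm fluorescence plus signal to noise.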 As to conditions: small-molecule microarray, higher = more signal, called active from +8 up or from −8 down.
A short description of experiment [12]: probe aNOTCH3 binding on compound microarray – biochemical, small-molecule microarray, 635/667 nm fluorescence, primary screen (AID 1120).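 Also: probe is a biotin-tagged antibody raised against NOTCH3 rather than NOTCH3 protein; score merges spot fluorescence near 667 nm with spot signal to noise.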 The settings on record: higher = more signal.
Experiment [13] can be described thus: probe aNOTCH2 binding on compound microarray – biochemical, small-molecule microarray, 635/667 nm fluorescence, primary screen (AID 1121).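 Also: score merges feature fluorescence read at 667 nm with its signal to noise.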 The settings on record: higher = more signal.
The target in experiment [14] is Carbonic anhydrase 2 (Homo sapiens) (UniProt P00918). The experiment in a line: compounds binding carbonic anhydrase 2 – biochemical, small-molecule microarray, Alexa647-labelled CAII, profiling panel (AID 1122). The settings on record: CAII-A647 binding fluorescence, higher = more signal.
The nature of experiment [15]: COS7 lysate on small-molecule microarray, probe aHis, 635 nm (AID 1123).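 Also: z-score combines 667nm fluorescence intensity with signal-to-noise per printed compound spot.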 As to conditions: COS7 cell lysate, fluorescence, higher = more signal.
A short description of experiment [16]: probe aLAP1 signal on lysate-treated microarray – cell lysate, small-molecule microarray, COS7 lysate, primary screen (AID 1124).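 Also: lysate comes from COS7 cells expressing LAP1 and is applied at 0.3 µg/mL; score merges spot fluorescence near 667 nm with signal-to-noise over triplicate slides.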 As to conditions: probe aLAP1, fluorescence, higher = more signal.
Another experiment concerns Sam68 (KHDRBS1). The experiment in a line: compounds binding KHDRBS1 protein – biochemical, small-molecule microarray, 635 nm fluorescence, primary screen (AID 1125).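 Also: score merges 667 nm channel intensity with signal to noise over triplicate slides.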 As to conditions: higher = more signal.
Experiment [17] deals with Chordin-like protein 2 (CHRDL2). Put plainly: compounds binding chordin-like 2 – biochemical, small-molecule microarray, 635 nm fluorescence, primary screen (AID 1126).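 Also: printed compound slides probed with Chrdl2 protein at 4 µg/mL for 1 h at 4 C; score merges 667 nm emission intensity with signal to noise over three replicate slides.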 The settings on record: fluorescence 635 nm, higher = more signal.
Experiment [18] concerns the target Concanavalin-A (Canavalia ensiformis) (UniProt P02866). The experiment in a line: compounds binding concanavalin A lectin – biochemical, small-molecule microarray, Alexa647 label, 635 nm, artefact control for SMM control protein annotation, primary screen (AID 1127).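 Also: z combines 667 nm emission intensity with signal-to-noise across three replicate slides.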 As to conditions: ConA-A647 binding fluorescence, higher = more signal.

Sequence of Left-right determination factor 2 (Homo sapiens) (O00292 whole entry, looked up): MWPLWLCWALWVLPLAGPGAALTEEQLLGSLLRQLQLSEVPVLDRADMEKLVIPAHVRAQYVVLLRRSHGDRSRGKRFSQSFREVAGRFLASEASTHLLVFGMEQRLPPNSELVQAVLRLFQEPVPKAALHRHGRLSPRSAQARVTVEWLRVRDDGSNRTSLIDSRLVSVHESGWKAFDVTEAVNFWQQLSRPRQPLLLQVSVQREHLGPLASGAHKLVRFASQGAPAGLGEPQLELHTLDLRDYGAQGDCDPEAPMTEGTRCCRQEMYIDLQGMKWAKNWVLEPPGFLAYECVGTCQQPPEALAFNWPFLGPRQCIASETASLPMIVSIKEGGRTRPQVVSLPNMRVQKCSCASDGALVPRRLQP
Sequence of Albumin (Bos taurus) (P02769 whole entry, looked up): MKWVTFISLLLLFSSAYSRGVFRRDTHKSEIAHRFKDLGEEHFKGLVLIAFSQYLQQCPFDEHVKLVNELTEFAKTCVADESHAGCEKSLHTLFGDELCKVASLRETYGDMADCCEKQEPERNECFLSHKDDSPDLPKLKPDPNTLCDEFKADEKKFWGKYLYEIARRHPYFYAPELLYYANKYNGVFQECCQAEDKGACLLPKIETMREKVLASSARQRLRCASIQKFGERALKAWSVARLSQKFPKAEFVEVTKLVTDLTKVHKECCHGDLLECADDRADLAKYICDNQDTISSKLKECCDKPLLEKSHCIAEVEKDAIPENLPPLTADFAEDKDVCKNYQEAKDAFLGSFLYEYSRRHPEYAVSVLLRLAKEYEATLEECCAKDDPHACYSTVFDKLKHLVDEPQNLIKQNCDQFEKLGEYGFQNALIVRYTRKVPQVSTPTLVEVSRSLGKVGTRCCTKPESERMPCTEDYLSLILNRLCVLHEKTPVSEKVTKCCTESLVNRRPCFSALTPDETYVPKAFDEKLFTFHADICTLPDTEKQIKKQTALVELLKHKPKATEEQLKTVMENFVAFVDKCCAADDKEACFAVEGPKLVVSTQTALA
Sequence of Concanavalin-A (Canavalia ensiformis) (P02866 whole entry, looked up): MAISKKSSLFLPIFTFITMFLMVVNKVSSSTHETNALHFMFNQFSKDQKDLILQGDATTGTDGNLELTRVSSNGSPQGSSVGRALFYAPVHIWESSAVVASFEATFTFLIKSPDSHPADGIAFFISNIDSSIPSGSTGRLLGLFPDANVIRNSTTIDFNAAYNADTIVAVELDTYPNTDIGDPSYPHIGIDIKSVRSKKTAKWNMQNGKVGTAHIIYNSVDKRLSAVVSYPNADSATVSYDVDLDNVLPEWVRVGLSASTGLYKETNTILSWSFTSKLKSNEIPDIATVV
Sequence of Alpha-bungarotoxin (Bungarus multicinctus) (P60615 whole entry, looked up): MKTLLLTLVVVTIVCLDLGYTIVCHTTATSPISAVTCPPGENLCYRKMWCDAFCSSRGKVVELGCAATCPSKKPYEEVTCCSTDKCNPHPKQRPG
Sequence of Torsin-1A-interacting protein 1 (Homo sapiens) (Q5JTV8 whole entry, looked up): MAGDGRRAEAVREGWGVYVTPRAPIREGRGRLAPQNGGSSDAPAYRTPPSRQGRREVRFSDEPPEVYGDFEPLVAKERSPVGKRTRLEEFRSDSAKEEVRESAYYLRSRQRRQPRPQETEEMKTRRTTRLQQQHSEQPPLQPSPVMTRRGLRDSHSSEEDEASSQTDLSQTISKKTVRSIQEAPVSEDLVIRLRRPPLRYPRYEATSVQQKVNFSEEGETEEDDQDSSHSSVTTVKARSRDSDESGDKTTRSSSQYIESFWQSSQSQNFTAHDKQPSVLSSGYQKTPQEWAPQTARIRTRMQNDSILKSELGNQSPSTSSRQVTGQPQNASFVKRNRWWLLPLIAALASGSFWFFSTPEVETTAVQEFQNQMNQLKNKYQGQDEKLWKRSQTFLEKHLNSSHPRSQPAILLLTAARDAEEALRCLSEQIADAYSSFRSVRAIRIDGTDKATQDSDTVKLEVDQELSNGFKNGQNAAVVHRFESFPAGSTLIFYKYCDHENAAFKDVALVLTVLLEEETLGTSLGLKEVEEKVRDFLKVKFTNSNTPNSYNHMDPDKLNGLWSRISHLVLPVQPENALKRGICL

Regarding `COc1ccc(CCNC(=O)[C@@H]2c3ccccc3C(=O)N(Cc3ccc(OC(F)(F)F)cc3)[C@H]2c2ccc(CO)cc2)cc1`, the composite z-score in experiment [1] was 1.38; in [3] it was -0.264; in experiment [4], 0.107; in experiment [5], -0.12; in experiment [6], -0.146; in experiment [7], -0.147. Also, the composite z-score is 0.28 in [8]; 1 in experiment [9]; -0.0177 in experiment [10]; 0.59 with Albumin (Bos taurus); -0.0077 in experiment [12]; -0.0029 in [13]. Also, the composite z-score in experiment [14] was 0.497; in experiment [15] it was 1.53; in [16], 0.983; with Sam68 (KHDRBS1) it was 1.07; in experiment [17] it was 0.0372; in experiment [18] it was 0.485. In experiment [2], this compound came in with a z-score of -1.81. The composite Z-score in [11] was -0.313 (inactive).
For `Cc1ccc(S[C@]2(C(=O)NCCN3CCOCC3)CC(=O)N(Cc3cc(C(F)(F)F)cc(C(F)(F)F)c3)[C@@H]2c2ccc(CO)cc2I)cc1`, the composite z-score in experiment [1] is 0.105; in experiment [3], -1.45; in experiment [4], -0.452; in experiment [5], 0.492; in experiment [6] it was -0.176; in experiment [7] it was -0.331. Further, the composite z-score in experiment [8] is -0.389; in experiment [9] it was -0.604; in experiment [10] it was -0.306; in the experiment with Albumin (Bos taurus), 0.59; in experiment [12], -0.214; in experiment [13], -0.164. Further, the composite z-score in [14] was 0.661; in experiment [15], 0.373; in experiment [16], -0.0586; in the experiment on Sam68 (KHDRBS1), 0.134; in [17] it was -1.16; in [18], -0.13. In experiment [2], this compound had a z-score of -1.59. The composite Z-score in experiment [11] was -1.18 (inactive).
With `Cc1ccccc1C(O)C1C=CC2C(=O)N(C)C(=O)C2N1N1CCCCC1` (stereo not given), the composite z-score in experiment [1] worked out at 1.05; in [3] it was 0.163; in [4] it was 0.8; in experiment [5], 0.413; in [6], 0.0403; in [7], 0.254. Also, the composite z-score in experiment [8] is 1.72; in [9] it was 1.65; in experiment [10], 1.04; with Albumin (Bos taurus), 0.992; in experiment [12] it was 0.36; in experiment [13], 0.21. Besides, the composite z-score was 0.793 in [14]; 2.92 in experiment [15]; 0.996 in experiment [16]; 1.32 in the experiment with Sam68 (KHDRBS1); 0.642 in [17]; 1.09 in experiment [18]. In experiment [2], the z-score was -0.18. Also, in experiment [11], the composite Z-score is -0.118 (inactive).
Regarding `C=C(C(=O)CC[C@H](OC(C)=O)c1ccc(OCCO)cc1)C(C)C`, the composite z-score in experiment [1] was -0.268; in [3] it was 1.03; in experiment [4], -0.189; in [5], -1.39; in [6] it was -0.1; in experiment [7], -0.0157. Besides, the composite z-score was -0.0965 in experiment [8]; 0.949 in [9]; 1.05 in [10]; 0.531 with Albumin (Bos taurus); 0.0569 in experiment [12]; -0.132 in experiment [13]. The composite z-score came to 0.708 in experiment [14]; 0.354 in [15]; 1.15 in experiment [16]; 0.564 in the experiment on Sam68 (KHDRBS1); 0.615 in experiment [17]; 0.846 in [18]. Further, in [2], the z-score was -4.11. Besides, in [11], the composite Z-score is 0.277 (inactive).
As to `Cc1ccc(S[C@]2(C(=O)NC3CC3)CC(=O)N(Cc3ccccc3)[C@@H]2c2ccc(CO)cc2)cc1`, the composite z-score in [1] is -0.269; in experiment [3], -1.19; in [4], -0.274; in experiment [5], 0.176; in experiment [6], -0.197; in [7] it was -0.237. In addition, the composite z-score in [8] is 0.314; in experiment [9] it was 1.39; in [10], 0.848; with Albumin (Bos taurus), 0.391; in experiment [12], -0.284; in [13], 0.125. The composite z-score is 0.27 in experiment [14]; 2.78 in experiment [15]; 0.677 in [16]; -0.664 in the experiment with Sam68 (KHDRBS1); -1.49 in experiment [17]; -0.788 in [18]. In experiment [2], the z-score was -0.921. Also, the composite Z-score in [11] was 0.225 (inactive).
